Compounds with a hit are over-represented: about 10% of the library has one in this group of screens.
HEK293 tox – cytotoxic compounds in HEK 293 cells | HEK 293 viability, ATP luminescence (CellTiter-Glo), 48-72 h | Potency, µM (series often up to 115 µM), without a hit: top-dose activity change, negative = cytotoxicity, usual class: inhibitors | 94,000 tested, 6.6% active | AID 1345083; note: nearly all actives have a fitted effect of over 60% in size
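CellTiter-Glo luminescence (cellular ATP) was read after 48 or 72 hr of compound exposure at 37 degree Celsius. Cells were HEK 293 plated at 250 cells/well.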
NIH3T3 tox – cytotoxic compounds in NIH 3T3 cells. NIH 3T3 viability, CellTiter-Glo ATP luminescence, 48-72 h. Potency, µM (series often up to 96.7 µM), for inactives: at the top dose activity change, negative = cytotoxicity, most hits filed as inhibitors. 94,000 tested, 4.3% active. AID 1345082; note: nearly all actives have a fitted effect of over 55% in size
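Luminescent ATP readout (CellTiter-Glo, 10 min RT) after 48 or 72 hr compound exposure of NIH 3T3 cells seeded at 400 cells/well in 1536-well format; quantitative HTS.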
FLuc inh – Photinus pyralis luciferase inhibition | 76,000 tested, 2.5% active | AID 1347043 | purified P. pyralis luciferase, luminescence, biochemical | Potency, µM (highest dose often 115 µM), usual class: inhibitors | P08659; note: nearly all actives have a fitted effect of over 65% in size
Target sequence (P08659 whole entry, looked up): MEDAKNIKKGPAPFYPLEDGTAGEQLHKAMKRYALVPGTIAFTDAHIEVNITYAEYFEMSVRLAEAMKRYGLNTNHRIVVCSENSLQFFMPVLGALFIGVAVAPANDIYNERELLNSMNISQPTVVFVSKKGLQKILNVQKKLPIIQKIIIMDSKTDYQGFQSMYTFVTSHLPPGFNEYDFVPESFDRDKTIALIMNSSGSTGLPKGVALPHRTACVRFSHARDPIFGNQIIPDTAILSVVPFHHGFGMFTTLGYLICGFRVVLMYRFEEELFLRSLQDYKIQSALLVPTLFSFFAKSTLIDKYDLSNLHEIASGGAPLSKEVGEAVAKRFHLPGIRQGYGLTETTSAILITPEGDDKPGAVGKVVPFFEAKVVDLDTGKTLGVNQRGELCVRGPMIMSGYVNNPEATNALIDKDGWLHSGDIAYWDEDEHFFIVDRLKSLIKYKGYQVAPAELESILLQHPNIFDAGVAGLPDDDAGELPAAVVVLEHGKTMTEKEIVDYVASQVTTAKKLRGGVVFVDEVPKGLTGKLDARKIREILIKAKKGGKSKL
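Luminescence read by CCD imager after adding enzyme (10nM final) to wells holding compound, titrated in qHTS. Substrates 10uM each D-luciferin and ATP; buffer 50mM Tris acetate pH 7.5, 10mM Mg acetate, Tween-20, BSA.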
hNpr1 antagonist – blocks ANP-stimulated signaling of human Npr1 receptor; HEK293 hNpr1 GloSensor cGMP, ANP-stimulated luminescence; Potency, µM (highest dose often 46.3 µM), without a hit: at the top dose activity change, negative = inhibition, actives largely listed as inhibitors; P16066; 76,000 tested, 1.6% active; AID 1347048; calls by dose curve; note: nearly all actives have a fitted effect of over 60% in size
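Compound pre-incubated 30 min at room temperature on GloSensor-loaded HEK293 cells stably carrying hNpr1 and the pGS-40F cGMP biosensor. Stimulation uses hNppA at 0.1 nM final; luminescence is taken at baseline and 20 min post-agonist.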
GPT2 inhibitor – inhibitors of human GPT2 alanine aminotransferase; Recombinant GPT2, coupled pyruvate oxidase/HRP Amplex Red fluorescence; Potency, µM (doses to about 57.7 µM), inactives show top-dose activity change, negative = inhibition, usual class: inhibitors; 100,000 tested, 0.25% active; note: nearly all actives have a fitted effect of over 60% in size
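Recombinant GPT2 (10ng/uL) with 250uM a-KG and 2mM L-alanine, 30 min at room temperature, in HEPES pH 7.5 buffer. Pyruvate detected by pyruvate oxidase/HRP/Amplex Red fluorescence after 30 min in the dark; AOA (50uM) as positive control.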
* marks the source's active call; other numbers are inactive results; i = inactive; u = inconclusive; x = no result given; ! = a repeat was not active; [ ] = remark or other dose. Unless noted, calls come from the whole dose curve; as a rule, active = well fitted curve in the direction sought with a large enough effect; inconclusive = small, poorly fitted or top-dose-only effect, or another doubt; inactive = no such curve, though single readings can be large; an effect the other way counts as inactive or inconclusive. % is set by controls: 0 for no effect and ±100 for the full control effect; potency is the fitted concentration of half-maximal effect.

SMILES	HEK293 tox	NIH3T3 tox	FLuc inh	hNpr1 antagonist	GPT2 inhibitor
Cc1cc(N2CCOC(C(F)(F)F)C2)nc(-c2ccccc2)n1 (centres undefined)	u	-21%	i	4%	u
COc1ccc(CCNC(=O)C2CCCN(Cc3cccc(-c4ccc(F)cc4F)c3)C2)cc1 (centres undefined)	10µM*	u	x	x	-1%
COCCCNC(=O)N1CCC(C)(c2noc(C3CCOCC3)n2)CC1	i	-7%	x	x	-4%
O=C(CC(c1ccccc1)c1ccccc1Cl)N(Cc1cccnc1)C1CC1 (centres undefined)	35µM*	u	i	-26%	-5%
O=C(NCCc1ccc(F)cc1)C1CCCN(Cc2cccc(-c3ccc(F)cc3F)c2)C1 (centres undefined)	40µM*	u	x	x	-9%
COc1ccc(CN2CCOC[C@H]2c2ncc(-c3cccc(F)c3)[nH]2)cc1	u	u	i	-22%[70.6 µM]	i
O=C(NCc1cccc(Cl)c1)c1ccc2nnc(C3CCOCC3)n2c1	2%	-36%	x	x	x
O=C1[C@@H]2C[C@@H](CN2C(=O)c2ccc(F)cc2)Oc2ccccc2N1Cc1ccc(OC(F)(F)F)cc1	u	u	i	-12%	-3%
CCCS(=O)(=O)N1CCCN(CC)C2(CCOCC2)C1	i	-3%	x	x	-2%
COc1ccc(Cl)cc1-c1ccc2c(c1)C(=O)N1CC[C@H](NC(=O)c3cccs3)[C@H]1C(=O)N2	35µM*	u	i	u	2%
Cc1nnc2n1CCC(NC(=O)CCCc1nc3ccccc3s1)CC2 (centres undefined)	-9%	-11%	i	-2%	i
COc1ncccc1-c1cnc2[nH]cc(CC(=O)NCc3ccco3)c2c1	u	u	i	u	1%[88.5 µM]
CCCN1C(=O)CCc2cc(NC(=O)c3ccc(OC(F)(F)F)cc3)ccc21	u	40µM*	u	u	-24%
COC(=O)[C@@H]1Cc2c([nH]c3ccccc23)[C@H]2C[C@@H](NCc3cccnc3)C[C@@H](c3ccc(F)cc3)N21	22µM*	20µM*	i	-3%	3%
O=C(Cc1cccc(Cl)c1)NC1CCN(Cc2ccc(-c3ccsc3)cc2)C1 (centres undefined)	u	8.9µM*	x	x	x
C#CCNC(=O)c1nc2cccnc2n(Cc2ccccc2)c1=O	u	-26%[138 µM]	x	x	i
O=C(N[C@@H]1CN(Cc2ccc(Cl)c(F)c2)C[C@H]1CO)C1CCC1	u	-13%	i	3%	i
COc1ccccc1CNC(=O)C1CCN(c2nccc(Nc3ccc(C)cc3)n2)CC1	u	u	x	x	i
COc1ccc(CC(=O)N2Cc3[nH]cnc3C[C@H]2c2nc(-c3ccc4ccccc4c3)no2)cc1	u	u	u	-5%	-2%
Cc1nn(-c2ccccc2)c2c1C(C(C)C)N(C1CCN(C(=O)C(C)(C)C)C1)C2=O (centres undefined)	89µM*	u	x	x	x
COc1cccc([S+](=O)([O-])N2CCc3nc(C)nc(-c4ccc(Cl)cc4)c3C2)c1	u	u	i	0%	i
COC(=O)[C@H](NC(=O)c1cc(-c2ccccc2)nc2ccccc12)c1ccccc1	x	x	x	x	-2%
CCC(=O)N1CCOc2ccc(CN3CCc4ccccc4C3)cc2C1	u	-24%	i	2%	i
O=C(NCc1cccc(C(F)(F)F)c1)c1ccc2nc(-c3ccccn3)oc2c1	u	40µM*	x	x	5%
O=[S+]([O-])(NC1CCN(Cc2cccc(-c3ccc(F)c(F)c3)c2)CC1)c1ccccc1	28µM*	20µM*	x	x	x
SMILES	HEK293 tox	NIH3T3 tox	FLuc inh	hNpr1 antagonist	GPT2 inhibitor
COc1ccc(CN2CCNc3cc(Nc4ccccc4)ncc3C2)cc1	71µM*	u	i	-30%[70.6 µM]	2%[88.5 µM]
O=C(C1CC1)N1CCC(C(=O)N2CCC(c3ccccc3)CC2)CC1	-26%[172 µM]	u	x	x	-8%[88.5 µM]
O=C(Nc1cccc(C(F)(F)F)c1)N[C@H]1CO[C@H]2[C@@H]1OC[C@@H]2Nc1nccc(C2CCCC2)n1	u	79µM*	i	-6%	i
COc1ccc(-n2cc(CN3CCCC(O)C3)c(-c3cccc(F)c3)n2)cc1 (centres undefined)	u	u	28µM*	0%	-11%
COc1ccc(-c2cn3cc(C(=O)NCc4cccc(C(F)(F)F)c4)nc3s2)cc1	35µM*	u	x	x	u
COc1ccccc1-c1cccc(CN2CCC(NC(=O)c3ccc(C(F)(F)F)cc3)CC2)c1	22µM*	25µM*	x	x	-6%
O=C(NC1CCCCC1)N1Cc2[nH]cnc2C[C@H]1c1nc(-c2cccc([N+](=O)[O-])c2)no1	-15%	u	i	-4%	-13%
COc1ccccc1-c1nc(C(=O)NC2CC2)n2ccncc12	u	56µM*	i	-22%[70.6 µM]	-22%[88.5 µM]
O=C(c1nc2c(o1)CCN(Cc1cc(F)ccc1F)CC2)N1CCOCC1	u	-22%[138 µM]	i	1%[70.6 µM]	4%[88.5 µM]
O=C(NC1CC1)c1cc(-c2ccsc2)c2nncn2n1	-3%[172 µM]	-21%[138 µM]	x	x	i
COc1cccc(-c2cc3c(=O)n(CCNC(=O)c4cc(F)cc(F)c4)ccn3n2)c1	u	u	i	-25%	i
Cc1ccc(C(=O)N2CCc3nc(-c4ccc(Cl)cc4)nc(-c4ccccc4)c3C2)cc1	50µM*!	u	u	0%	i
Cn1ncc2c(C(=O)NCc3ccc(Cl)cc3)cc(-c3ccc(C(F)(F)F)cc3)nc21	u	-22%	x	x	x
COC(=O)[C@@H]1Cc2c([nH]c3ccccc23)[C@H]2C[C@@H](NCc3cccnc3)C[C@@H](c3ccc(C(F)(F)F)cc3)N21	u	28µM*	i	2%	-2%
CCCc1nnc(C[C@@H]2C[C@@H](C(C)C)[C@H](CN3CCN(c4ncccn4)CC3)C=C2C)o1	40µM*	u	i	2%	i
COc1ccc(Nc2ccnc(N3CCCC(C(=O)NCc4ccc(F)cc4)C3)n2)cc1 (centres undefined)	u	28µM*	x	x	i
COc1cccc(C(CC(=O)NCC(C)C)c2c[nH]c3ccccc23)c1 (centres undefined)	-29%	-23%	i	-5%	i
CN1CCN(C(=O)c2ccc3oc(-c4ccncc4)nc3c2)CC1	1%[172 µM]	-12%[138 µM]	x	x	-7%[88.5 µM]
N#Cc1cccc(CN2CCCCCNC(=O)[C@@H]3CCC[C@@H]32)c1	-21%	-24%	i	-3%	-16%
CCc1nc(-c2c3n(c(=O)n(Cc4cccc(Br)c4)c2=O)CCCC3)no1	u	u	i	0%	1%
CN(Cc1ccc(F)cc1)C1CCCc2ccccc21 (centres undefined)	-10%[172 µM]	2%[138 µM]	i	1%[70.6 µM]	i
O=C(NC1CCN(c2ccnc3ccnn23)CC1)c1ccccc1	u	u	x	x	i

Screening data: PubChem BioAssay, National Center for Advancing Translational Sciences (NCATS)
